Rows were chosen to be rich in hits. Some 4% of all compounds tested hit in one or more screens of this group.
ADAM17 inh: ADAM17 inhibitors, primary screen, biochemical, QFRET | 0.83% of 370,000 active | inhibition, % at 6.95 µM | recombinant ADAM17, EDANS/DABCYL FRET peptide cleavage;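 active = inhibition above the mean of compounds lying between control limits plus 3 SD, set per campaign, cut at about 8.5% in these data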;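 note: 0% = DMSO-only wells as the low control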
NR3A LBD binder: binders of NR3A ligand-binding domain, primary screen, biophysical, differential scanning fluorimetry, uHTS; Glutamate receptor ionotropic, NMDA 3A (GRIN3A) ligand-binding domain; NR3A LBD differential scanning fluorimetry, Tm shift; 0% = protein alone, 100% = glycine-bound protein; Tm shift relative to glycine control, % at 25 µM; 2.5% of 340,000 active; AID 1259313, 2017;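 active = melting temperature shift of at least 10% of the positive control shift, at one fixed dose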
ADAM10 inh: human ADAM10 inhibitors, primary screen, biochemical, QFRET, HTS; recombinant ADAM10, EDANS/DABCYL FRET peptide cleavage, 3 h; inhibition, % at 7 µM; 0.62% of 370,000 active;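 active = inhibition above a per-campaign cutoff equal to the mean of compounds falling between control-based bounds plus 3 SD, cut at about 20% in these data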;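 note: 0% = DMSO wells while the 100% control is not disclosed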
aDG glyco act: activators of alpha-DG glycosylation, primary screen, uHTS, Pro5-aDG cells, AlphaScreen; 0.22% of 360,000 active; AID 624168, 2012; activation, % at 10 µM; alpha-DG glycosylation AlphaScreen (IIH6); 0% Pro5, 100% B10-LARGE cell signal;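 active = activation of at least 8% versus controls, or a plate z-score of at least 8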;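 note: Pro5 are CHO cells carrying HIG-tagged alpha-DG that lacks glycosylation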
FAS TE block: FAS thioesterase domain inhibitors, primary screen, biochemical, fluorescence intensity, uHTS. recombinant FAS-TE, OMFH fluorogenic substrate, fluorescence endpoint. inhibition, % at 15 µM. AID 602261, 2012. 0.67% of 360,000 active;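 active = compounds whose normalised, plate-corrected inhibition of enzyme fluorescence in the single-dose primary screen is 50% or more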;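 note: 0% = DMSO with enzyme and 100% = substrate without enzyme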
Active calls of the source: *; i = inactive; . = no result given.

SMILES	ADAM17 inh	NR3A LBD binder	ADAM10 inh	aDG glyco act	FAS TE block
CC(=O)N(C1=C(N)C(=O)c2ccccc2C1=O)c1ccccc1	2	-3	-7	4.1*	-4
O=C(Cc1ccccc1)Nc1nnc(-c2cccs2)s1	-17	-1	-43	0	-8
C#CCOCCOCCOCCNc1nc(N2CCN(C(=O)CCCCCCCCCCNC(=O)[C@@H](CCC(=O)O)n3cc(CCCCCN)nn3)CC2)nc(N2CCN(C(=O)CCCCCCCCCCNC(=O)[C@H]([C@@H](C)CC)n3cc(CCCCCN)nn3)CC2)n1	.	26*	.	0	-12
O=C(CN(Cc1ccccc1)S(=O)(=O)c1ccccc1)N/N=C/c1ccccc1[N+](=O)[O-]	4	-7	7	0	20
Cc1cccc2cc(/C=N/NC(=O)CN3CCOCC3)c(Cl)nc12	-5	1	-12	0	-6
C#CCOCCOCCOCCNc1nc(N2CCN(C(=O)CCCCCCCCCCNC(=O)[C@H](CO)n3cc(CCCSC)nn3)CC2)nc(N2CCN(C(=O)CCCCCCCCCCNC(=O)[C@H](CCCCN)n3cc(CCO)nn3)CC2)n1	2	28*	10	0	-28
CC(=O)Nc1nc(COc2ccccc2)cs1	3	0	8	0	-6
COc1cc(OC)c2ccc(=O)oc2c1C(CCN1CCOCC1)c1ccc2c(c1)OCO2 (configuration not stated)	-7	15*	-16	0	12
NS(=O)(=O)c1ccc(CCNc2ncnc3sccc23)cc1	-7	19*	-10	1	-8
CC(=O)Nc1cccc(Oc2ccc([N+](=O)[O-])cc2Cl)c1	1	4	9	0	-5
CCN(CC)CC(=O)Nc1c(C#N)cnn1-c1ccccc1	-4	2	-2	0	-8
CCCCOCCCNC(=O)C[C@H]1C[C@@]2(C(=O)OC)C(=C[C@H](C(C)C)O[C@@H]2C2CC2)N(CCc2ccc(OC)c(OC)c2)C1=O	-2	.	-1	.	.
CCOc1cc(NC(=S)NC)c(OCC)cc1NC(=O)c1cccs1	-1	2	1	0	0
COc1ccccc1C(=O)N/N=C/c1c[nH]c2ccccc12	-3	14*	-4	0	-2
CC(=O)c1ccc(N2CCC(c3cc(-c4ccc(Cl)cc4)n[nH]3)CC2)c([N+](=O)[O-])c1	.	14*	.	3	24
Cc1ccc(C(=O)Nc2ccc(Br)c(C(F)(F)F)c2)cc1	7	10*	19	0	34
COC(=O)N1C[C@H](OCc2ccc3c(c2)OCO3)[C@H]2C[C@@H]1c1ccccc1O2	-2	.	-11	.	.
CCCCCCC(=O)NC1CCCCN(Cc2ccc(Cl)cc2)C1=O (configuration not stated)	-2	.	0	.	.
CN(C)c1ccc(NC(=O)c2sc(SCC(=O)Nc3ccc(Br)cc3)nc2N)cc1	-2	16*	-3	0	-12
CSc1ccc(/C=N/n2c(C)nc3ccccc3c2=O)cc1	-1	1	-5	0	-4
O=C(Cn1ccccc1=O)c1cccs1	-4	0	1	0	-7
Cn1c(NCC(O)c2ccccc2)nc2c1c(=O)n(Cc1ccc(Cl)c(Cl)c1)c(=O)n2C (configuration not stated)	0	12*	3	0	29
Cc1cccc(N=Nc2c(N)n[nH]c2-c2ccc(Cl)cc2)c1	7	34*	10	0	22
O=C(/C=C/c1cn(-c2ccccc2)nc1-c1ccccc1)Nc1ccc(C(=O)O)cc1	-5	-2	4	0	23
CC1Cc2nc(SCC(=O)c3ccccc3)n(Cc3ccccc3)c(=O)c2S1 (configuration not stated)	3	8	20*	0	25
SMILES	ADAM17 inh	NR3A LBD binder	ADAM10 inh	aDG glyco act	FAS TE block
COc1ccc(CNc2ncnc3c2[nH]c2ccccc23)cc1	-32	-7	-90	2	13
Cc1ccc(S(=O)(=O)Nc2ccccc2CNc2ccc(Br)cn2)cc1	4	14*	10	0	34
O=C(N/C(=C\c1ccc([N+](=O)[O-])cc1)C(=O)N1CCOCC1)c1ccccc1	-1	-2	-5	0	-1
COC(=O)C1=C(C)N(CCc2ccccc2)C(=O)/C1=C\c1ccco1	-2	19*	-4	0	3
CCN(C(=O)C1CCCN(c2nc(-c3ccc(OC)cc3)no2)C1)c1ccccc1F (configuration not stated)	0	-1	-3	0	19
CCCCCNCc1cccn1C	-2	0	6	0	-7
S=C(NCCC(c1ccccc1)c1ccccc1)Nc1ccc(Cl)cc1	7	15*	14	0	24
O=C(CSc1ccccc1)Nc1ccc(C(=O)Nc2ccc(O)cc2)cc1	-3	25*	-5	0	-1
O=C1CCC(C(=O)N2CCCCO2)CN1CCc1ccccc1 (configuration not stated)	-1	1	-3	0	-8
COc1ccc(-c2n[nH]c(C)c2-c2cscn2)c(O)c1	-1	0	-5	0	-5
Cc1noc(C)c1COC(=O)C1CC(O)CN1S(=O)(=O)c1ccc(Cl)cc1 (configuration not stated)	-7	0	-3	0	-1
CN(CCCNC(=O)c1cn(C)c2ccc(S(=O)(=O)N(C)C)cc2c1=O)c1ccccc1	0	18*	4	0	26
Cc1ccc(C(=O)NCC(=O)OCc2csc(-c3ccccc3)n2)cc1	-3	0	2	0	-4
Cc1ccc(S(=O)c2ccc([N+](=O)[O-])c3nonc23)cc1 (configuration not stated)	5	.	2	0	-22
CN1C(=O)Cc2cc(S(=O)(=O)N3CCN(c4cccc(C(F)(F)F)c4)CC3)ccc21	2	24*	5	0	1
COCCNC(=S)N(CCc1c(C)[nH]c2ccc(F)cc12)Cc1ccc(C)cc1	5	10*	11	1	26
O=C(Nc1ccc([N+](=O)[O-])cc1)Nc1ccc(OC(F)F)c(Cl)c1	5	15*	4	-1	35
Cc1ccc(-n2c(SCC(N)=O)nc3c(c2=O)C2(CCCC2)Cc2ccccc2-3)cc1	3	13*	0	0	28
COC(=O)[C@]1(Cc2ccccc2)N[C@H](c2ccc(-c3ccc4c(c3)OCO4)cc2)[C@@H]2C(=O)N(C)C(=O)[C@@H]21	-3	-2	-6	0	86*
O=C(C1=C(O)C(=O)N(c2ncccn2)C1c1ccc(Cl)cc1)c1ccco1 (configuration not stated)	-2	-1	2	0	3
O=C(O)CN1C(=O)/C(=C\c2cccc(OCc3ccccc3F)c2)SC1=S	-2	31*	7	0	-5
CN1CCN(C(=O)c2ccc(N3CCCC3=O)cc2)CC1	-5	333*	-5	0	-6
